Results on one sequence are retold here after PMC7862700, “An all-to-all approach to the identification of sequence-specific readers for epigenetic DNA modifications on cytosine”.

Common to all, as to assay: DAPPL (digital affinity profiling via proximity ligation, sequencing); 10 mM Tris-HCl pH 7.5, 50 mM NaCl, 1 mM DTT, 4% glycerol, room temperature, 30 min; GST-TFs on glutathione beads, 16-mer random dsDNA library, 0.1% formaldehyde crosslink after washing; high values mean tight binding
For one assay, the target named is T1, FEV (Homo sapiens, UniProt Q99581 1-238).
T1 sequence: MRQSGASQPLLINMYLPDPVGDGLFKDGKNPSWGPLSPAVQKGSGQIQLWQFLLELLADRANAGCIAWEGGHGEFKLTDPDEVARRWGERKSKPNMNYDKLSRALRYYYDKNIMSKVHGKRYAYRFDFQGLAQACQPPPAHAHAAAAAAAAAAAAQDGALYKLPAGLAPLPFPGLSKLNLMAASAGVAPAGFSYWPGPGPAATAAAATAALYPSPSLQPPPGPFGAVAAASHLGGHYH
To be noted: protein: recombinant; tags: N-terminal GST; dsDNA, one strand shown. In outline:
(§1)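 Sequencing on an Illumina NextSeq500 followed washing, crosslinking with 0.1% formaldehyde, proximity ligation (BsaI/T4 ligase, 1 h, 37 °C) and PCR amplification of pools that had been incubated for 30 min at room temperature with 200 nmole of a random double-stranded 16-mer DNA library in Tris/NaCl/DTT/glycerol buffer. Each pool held DNA-barcoded human transcription factors, expressed in yeast as GST fusions and captured on glutathione beads, plus a tag-only sample. Binding signal is a hexamer's read frequency for a factor divided by its frequency in the tag-only sample.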

A further assay concerns the target ETV5 (Homo sapiens, UniProt P41161 1-510). To be noted: protein: recombinant; tags: N-terminal GST; dsDNA, one strand shown. The essentials:
as §1

For the next assay, the target named is HSF1 (Homo sapiens, UniProt Q00613 1-529). To be noted: protein: recombinant; tags: N-terminal GST; chain copies: 3; dsDNA, one strand shown. In outline:
as §1

Another assay addresses T2, SPIC (Homo sapiens, UniProt Q8N5J4 1-248).
T2 sequence: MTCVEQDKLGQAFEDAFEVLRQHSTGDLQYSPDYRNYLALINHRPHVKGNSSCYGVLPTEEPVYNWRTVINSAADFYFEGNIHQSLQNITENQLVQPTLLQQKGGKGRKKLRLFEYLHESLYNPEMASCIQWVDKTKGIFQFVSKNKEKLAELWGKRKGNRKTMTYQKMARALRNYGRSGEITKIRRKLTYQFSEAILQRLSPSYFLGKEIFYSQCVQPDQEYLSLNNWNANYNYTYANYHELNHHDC
To be noted: protein: recombinant; tags: N-terminal GST; dsDNA, one strand shown. The essentials:
as §1

A further assay addresses ELF4 (Homo sapiens, UniProt Q99607 1-663). The settings on record: protein: recombinant; tags: N-terminal GST; dsDNA, one strand shown. In outline:
as §1

The target of a further assay is T3, ELK4 (Homo sapiens, UniProt P28324-2 1-405).
T3 sequence: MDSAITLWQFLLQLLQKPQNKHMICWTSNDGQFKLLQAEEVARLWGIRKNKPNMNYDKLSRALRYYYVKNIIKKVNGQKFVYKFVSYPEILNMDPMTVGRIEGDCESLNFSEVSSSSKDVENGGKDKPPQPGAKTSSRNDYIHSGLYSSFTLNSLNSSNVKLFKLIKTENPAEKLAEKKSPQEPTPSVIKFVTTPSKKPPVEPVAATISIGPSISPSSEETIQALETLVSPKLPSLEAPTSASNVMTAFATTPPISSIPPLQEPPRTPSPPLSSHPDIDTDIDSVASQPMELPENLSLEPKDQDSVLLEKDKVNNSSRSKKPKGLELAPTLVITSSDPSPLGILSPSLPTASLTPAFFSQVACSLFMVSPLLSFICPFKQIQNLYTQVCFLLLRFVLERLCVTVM
To be noted: protein: recombinant; tags: N-terminal GST; dsDNA, one strand shown. In outline:
as §1

The target of the next assay is T4, ETV2 (Homo sapiens, UniProt O00321 1-342).
T4 sequence: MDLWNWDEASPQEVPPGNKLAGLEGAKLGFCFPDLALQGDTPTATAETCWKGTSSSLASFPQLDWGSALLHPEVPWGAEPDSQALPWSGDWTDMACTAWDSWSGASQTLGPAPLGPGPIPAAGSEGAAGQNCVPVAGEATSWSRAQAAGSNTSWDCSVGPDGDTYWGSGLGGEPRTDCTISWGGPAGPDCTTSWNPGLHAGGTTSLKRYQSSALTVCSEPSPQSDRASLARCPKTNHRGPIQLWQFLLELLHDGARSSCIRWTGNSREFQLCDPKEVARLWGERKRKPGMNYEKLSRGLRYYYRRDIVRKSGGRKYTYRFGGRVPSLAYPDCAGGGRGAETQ
To be noted: protein: recombinant; tags: N-terminal GST; dsDNA, one strand shown. In outline: as §1

In a further assay the target is T5, ELF3 (Homo sapiens, UniProt P78545 1-371).
T5 sequence: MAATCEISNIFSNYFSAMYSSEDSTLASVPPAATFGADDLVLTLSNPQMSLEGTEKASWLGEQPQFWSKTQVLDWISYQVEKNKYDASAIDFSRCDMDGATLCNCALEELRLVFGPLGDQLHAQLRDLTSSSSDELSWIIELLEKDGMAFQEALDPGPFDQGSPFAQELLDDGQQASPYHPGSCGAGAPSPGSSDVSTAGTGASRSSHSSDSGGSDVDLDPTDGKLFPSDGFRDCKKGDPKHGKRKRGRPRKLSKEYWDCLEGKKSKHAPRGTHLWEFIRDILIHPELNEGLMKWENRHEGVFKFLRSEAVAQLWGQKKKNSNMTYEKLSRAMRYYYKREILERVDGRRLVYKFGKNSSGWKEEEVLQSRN
The settings on record: protein: recombinant; tags: N-terminal GST; dsDNA, one strand shown. In outline:
as §1

The target in the next assay is CRX (Homo sapiens, UniProt O43186 1-299). The settings on record: protein: recombinant; tags: N-terminal GST; dsDNA, one strand shown. The essentials:
as §1

For the next assay, the target named is ETV1 (Homo sapiens, UniProt P50549 1-477). To be noted: protein: recombinant; tags: N-terminal GST; dsDNA, one strand shown. The essentials:
as §1

The next assay addresses T6, ERF (Homo sapiens, UniProt P50548 1-548).
T6 sequence: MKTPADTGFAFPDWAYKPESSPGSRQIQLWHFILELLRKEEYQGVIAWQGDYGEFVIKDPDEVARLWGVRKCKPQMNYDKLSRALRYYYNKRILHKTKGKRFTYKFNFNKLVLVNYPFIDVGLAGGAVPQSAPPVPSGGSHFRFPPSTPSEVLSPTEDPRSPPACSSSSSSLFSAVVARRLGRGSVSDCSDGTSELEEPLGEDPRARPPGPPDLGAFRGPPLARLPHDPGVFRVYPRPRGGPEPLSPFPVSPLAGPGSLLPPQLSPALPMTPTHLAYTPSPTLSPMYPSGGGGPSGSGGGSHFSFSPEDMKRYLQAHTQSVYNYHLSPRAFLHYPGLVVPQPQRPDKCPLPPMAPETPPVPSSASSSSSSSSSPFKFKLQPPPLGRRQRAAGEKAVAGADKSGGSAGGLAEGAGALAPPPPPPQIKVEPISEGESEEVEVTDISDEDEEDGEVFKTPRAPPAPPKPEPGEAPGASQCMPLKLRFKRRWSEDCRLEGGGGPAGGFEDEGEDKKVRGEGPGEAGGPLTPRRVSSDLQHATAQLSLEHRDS
The settings on record: protein: recombinant; tags: N-terminal GST; dsDNA, one strand shown. In outline: as §1

A further assay deals with T7, ETV3L (Homo sapiens, UniProt Q6ZN32 1-361).
T7 sequence: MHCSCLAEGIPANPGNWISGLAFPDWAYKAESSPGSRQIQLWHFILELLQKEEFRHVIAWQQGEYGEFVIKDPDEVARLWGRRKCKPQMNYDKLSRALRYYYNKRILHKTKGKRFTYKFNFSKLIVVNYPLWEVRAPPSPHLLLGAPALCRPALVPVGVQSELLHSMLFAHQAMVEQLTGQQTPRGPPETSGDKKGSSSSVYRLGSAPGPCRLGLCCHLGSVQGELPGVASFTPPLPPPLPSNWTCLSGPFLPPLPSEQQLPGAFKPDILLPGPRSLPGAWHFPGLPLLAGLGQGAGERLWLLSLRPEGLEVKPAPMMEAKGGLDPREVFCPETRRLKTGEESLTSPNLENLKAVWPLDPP
The settings on record: protein: recombinant; tags: N-terminal GST; dsDNA, one strand shown. In outline: as §1

The next assay addresses T8, ETS2 (Homo sapiens, UniProt P15036 1-469).
T8 sequence: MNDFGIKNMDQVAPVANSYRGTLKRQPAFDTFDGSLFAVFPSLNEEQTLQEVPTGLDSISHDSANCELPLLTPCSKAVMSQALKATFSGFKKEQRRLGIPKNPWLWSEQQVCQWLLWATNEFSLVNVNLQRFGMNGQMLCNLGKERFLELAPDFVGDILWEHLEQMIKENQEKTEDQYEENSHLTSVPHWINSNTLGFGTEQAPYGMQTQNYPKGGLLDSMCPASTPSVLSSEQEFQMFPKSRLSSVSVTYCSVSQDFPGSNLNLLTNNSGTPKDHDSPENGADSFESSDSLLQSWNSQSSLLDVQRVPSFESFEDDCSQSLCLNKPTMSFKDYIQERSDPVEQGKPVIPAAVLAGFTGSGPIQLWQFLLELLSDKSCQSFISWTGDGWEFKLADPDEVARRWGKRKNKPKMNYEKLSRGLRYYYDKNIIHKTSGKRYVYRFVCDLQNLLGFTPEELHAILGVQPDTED
The settings on record: protein: recombinant; tags: N-terminal GST; dsDNA, one strand shown. In outline: as §1

The next assay has as its target T9, SPDEF (Homo sapiens, UniProt O95238 1-335).
T9 sequence: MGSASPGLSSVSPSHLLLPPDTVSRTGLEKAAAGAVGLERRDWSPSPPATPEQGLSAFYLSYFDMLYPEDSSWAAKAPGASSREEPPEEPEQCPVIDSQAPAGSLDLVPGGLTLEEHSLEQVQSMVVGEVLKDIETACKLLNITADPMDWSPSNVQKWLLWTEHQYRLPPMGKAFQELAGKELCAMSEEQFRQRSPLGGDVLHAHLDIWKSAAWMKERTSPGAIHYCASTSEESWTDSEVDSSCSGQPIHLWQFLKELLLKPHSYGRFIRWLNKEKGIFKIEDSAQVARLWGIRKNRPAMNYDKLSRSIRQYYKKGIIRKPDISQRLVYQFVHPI
To be noted: protein: recombinant; tags: N-terminal GST; dsDNA, one strand shown. In outline: as §1

The next assay concerns the target T10, ETV7 (Homo sapiens, UniProt Q9Y603 1-341).
T10 sequence: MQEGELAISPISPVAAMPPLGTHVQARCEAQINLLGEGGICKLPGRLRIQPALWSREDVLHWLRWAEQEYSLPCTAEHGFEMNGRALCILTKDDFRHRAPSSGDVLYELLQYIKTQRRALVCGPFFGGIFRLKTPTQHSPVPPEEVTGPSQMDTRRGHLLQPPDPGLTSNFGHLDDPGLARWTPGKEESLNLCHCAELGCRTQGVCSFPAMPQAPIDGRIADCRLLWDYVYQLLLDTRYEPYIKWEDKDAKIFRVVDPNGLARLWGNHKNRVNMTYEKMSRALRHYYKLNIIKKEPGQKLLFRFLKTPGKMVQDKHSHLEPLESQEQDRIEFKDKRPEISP
To be noted: protein: recombinant; tags: N-terminal GST; dsDNA, one strand shown. The essentials: as §1

Another assay has as its target T11, ELF5 (Homo sapiens, UniProt Q9UKW6-2 1-255).
T11 sequence: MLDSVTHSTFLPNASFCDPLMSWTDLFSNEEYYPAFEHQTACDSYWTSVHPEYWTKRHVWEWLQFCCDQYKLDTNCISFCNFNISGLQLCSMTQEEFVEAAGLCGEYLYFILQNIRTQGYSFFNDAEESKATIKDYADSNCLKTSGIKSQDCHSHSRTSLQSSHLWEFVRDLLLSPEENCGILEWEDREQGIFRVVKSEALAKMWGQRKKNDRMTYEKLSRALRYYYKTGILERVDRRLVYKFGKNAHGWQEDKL
To be noted: protein: recombinant; tags: N-terminal GST; dsDNA, one strand shown. The essentials:
as §1

Another assay addresses T12, ETV3 (Homo sapiens, UniProt P41162-2 1-143).
T12 sequence: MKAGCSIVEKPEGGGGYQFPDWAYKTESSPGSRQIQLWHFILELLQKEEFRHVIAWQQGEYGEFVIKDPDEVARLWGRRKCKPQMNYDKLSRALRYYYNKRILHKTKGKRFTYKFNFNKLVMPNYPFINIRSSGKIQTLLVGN
To be noted: protein: recombinant; tags: N-terminal GST; dsDNA, one strand shown. In outline:
as §1

For a further assay, the target named is ETV6 (Homo sapiens, UniProt P41212 1-452). The settings on record: protein: recombinant; tags: N-terminal GST; dsDNA, one strand shown. In outline:
as §1

ETV5, sequence (P41161 whole entry): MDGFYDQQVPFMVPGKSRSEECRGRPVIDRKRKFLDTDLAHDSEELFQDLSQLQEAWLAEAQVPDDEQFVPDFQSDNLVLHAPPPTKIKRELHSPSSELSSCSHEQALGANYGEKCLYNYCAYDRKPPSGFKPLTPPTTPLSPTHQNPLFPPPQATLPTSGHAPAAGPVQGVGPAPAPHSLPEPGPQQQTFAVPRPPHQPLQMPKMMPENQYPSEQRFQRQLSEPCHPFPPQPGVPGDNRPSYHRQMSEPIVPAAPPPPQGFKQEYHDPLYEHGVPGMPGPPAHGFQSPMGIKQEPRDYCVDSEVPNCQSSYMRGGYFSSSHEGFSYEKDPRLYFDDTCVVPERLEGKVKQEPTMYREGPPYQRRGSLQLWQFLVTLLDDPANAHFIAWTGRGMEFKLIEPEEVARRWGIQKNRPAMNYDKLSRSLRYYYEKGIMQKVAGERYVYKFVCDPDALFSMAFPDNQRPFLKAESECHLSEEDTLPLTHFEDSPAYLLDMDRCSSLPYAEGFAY
ETV1, sequence (P50549 whole entry): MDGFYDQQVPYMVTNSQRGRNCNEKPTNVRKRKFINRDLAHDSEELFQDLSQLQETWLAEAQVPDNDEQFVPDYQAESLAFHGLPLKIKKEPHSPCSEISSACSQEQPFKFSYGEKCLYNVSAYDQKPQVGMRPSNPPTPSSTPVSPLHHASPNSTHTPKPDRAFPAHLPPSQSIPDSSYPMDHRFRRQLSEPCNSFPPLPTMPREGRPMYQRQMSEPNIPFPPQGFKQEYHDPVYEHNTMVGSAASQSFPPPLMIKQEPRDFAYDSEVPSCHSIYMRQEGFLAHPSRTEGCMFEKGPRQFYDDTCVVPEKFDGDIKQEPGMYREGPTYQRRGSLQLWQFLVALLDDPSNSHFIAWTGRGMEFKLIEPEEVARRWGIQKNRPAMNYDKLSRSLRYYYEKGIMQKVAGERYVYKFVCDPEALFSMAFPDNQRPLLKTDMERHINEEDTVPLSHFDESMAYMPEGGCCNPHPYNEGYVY
HSF1, sequence (Q00613 whole entry): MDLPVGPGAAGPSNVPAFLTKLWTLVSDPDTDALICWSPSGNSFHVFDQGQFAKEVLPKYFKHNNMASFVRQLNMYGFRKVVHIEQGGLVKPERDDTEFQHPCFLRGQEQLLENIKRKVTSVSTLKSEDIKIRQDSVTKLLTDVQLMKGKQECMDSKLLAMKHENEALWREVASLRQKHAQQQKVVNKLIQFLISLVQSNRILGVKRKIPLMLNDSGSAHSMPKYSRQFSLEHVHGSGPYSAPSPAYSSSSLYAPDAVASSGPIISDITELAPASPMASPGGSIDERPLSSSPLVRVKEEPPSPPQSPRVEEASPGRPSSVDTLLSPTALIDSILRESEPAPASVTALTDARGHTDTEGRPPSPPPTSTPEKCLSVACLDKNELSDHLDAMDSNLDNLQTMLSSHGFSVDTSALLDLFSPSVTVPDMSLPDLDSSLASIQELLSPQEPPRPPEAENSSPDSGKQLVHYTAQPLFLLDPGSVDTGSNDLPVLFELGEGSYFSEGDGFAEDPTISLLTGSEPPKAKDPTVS
ETV6, sequence (P41212 whole entry): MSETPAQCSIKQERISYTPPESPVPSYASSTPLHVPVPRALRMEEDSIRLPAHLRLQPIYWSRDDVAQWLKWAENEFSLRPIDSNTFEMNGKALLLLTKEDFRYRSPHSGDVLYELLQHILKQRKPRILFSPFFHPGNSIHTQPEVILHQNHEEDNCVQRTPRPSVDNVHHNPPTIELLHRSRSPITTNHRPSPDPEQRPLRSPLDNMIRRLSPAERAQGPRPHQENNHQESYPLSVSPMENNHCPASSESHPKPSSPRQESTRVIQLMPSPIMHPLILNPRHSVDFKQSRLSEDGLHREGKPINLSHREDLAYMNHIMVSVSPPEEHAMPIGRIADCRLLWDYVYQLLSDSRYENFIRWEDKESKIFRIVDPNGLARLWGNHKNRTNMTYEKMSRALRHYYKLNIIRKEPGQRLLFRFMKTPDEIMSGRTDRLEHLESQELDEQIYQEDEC
ELF4, sequence (Q99607 whole entry): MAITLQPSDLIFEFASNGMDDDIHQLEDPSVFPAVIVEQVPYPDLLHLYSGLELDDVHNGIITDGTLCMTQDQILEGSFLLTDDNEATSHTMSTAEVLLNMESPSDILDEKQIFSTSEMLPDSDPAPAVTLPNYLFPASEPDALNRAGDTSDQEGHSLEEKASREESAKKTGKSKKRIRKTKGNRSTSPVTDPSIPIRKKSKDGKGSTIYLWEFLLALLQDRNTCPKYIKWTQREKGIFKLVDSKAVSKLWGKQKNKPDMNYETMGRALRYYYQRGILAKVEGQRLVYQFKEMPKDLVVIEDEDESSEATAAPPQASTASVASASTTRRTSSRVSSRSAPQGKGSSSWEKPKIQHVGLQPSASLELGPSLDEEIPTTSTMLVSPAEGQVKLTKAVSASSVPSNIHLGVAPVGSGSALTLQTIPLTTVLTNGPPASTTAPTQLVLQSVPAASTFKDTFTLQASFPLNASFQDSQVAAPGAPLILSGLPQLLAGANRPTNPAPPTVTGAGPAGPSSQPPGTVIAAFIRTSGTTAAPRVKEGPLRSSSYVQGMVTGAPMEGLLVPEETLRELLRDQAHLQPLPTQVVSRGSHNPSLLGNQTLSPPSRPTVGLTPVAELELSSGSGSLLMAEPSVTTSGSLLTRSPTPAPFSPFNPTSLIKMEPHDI
CRX, sequence (O43186 whole entry): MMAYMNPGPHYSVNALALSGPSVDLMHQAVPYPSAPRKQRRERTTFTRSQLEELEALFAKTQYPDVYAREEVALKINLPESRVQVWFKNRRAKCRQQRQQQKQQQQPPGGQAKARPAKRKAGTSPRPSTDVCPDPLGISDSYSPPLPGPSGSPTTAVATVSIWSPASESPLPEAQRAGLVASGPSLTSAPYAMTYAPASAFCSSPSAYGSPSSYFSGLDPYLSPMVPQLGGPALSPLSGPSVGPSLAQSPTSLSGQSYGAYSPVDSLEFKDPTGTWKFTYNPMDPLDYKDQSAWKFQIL

Turning to TCCTTG, the binding signal with FEV is 1.21 fold enrichment (6-mer frequency, TF over GST control); with ETV5 it was 1.22 fold enrichment (6-mer frequency, TF over GST control); with HSF1, 1.15 fold enrichment (6-mer frequency, TF over GST control); with SPIC, 1.23 fold enrichment (6-mer frequency, TF over GST control); with ELF4, 1.27 fold enrichment (6-mer frequency, TF over GST control); in the assay with ELK4 it was 1.41 fold enrichment (6-mer frequency, TF over GST control). In addition, the binding signal is 1 fold enrichment (6-mer frequency, TF over GST control) with ETV2; 1.31 fold enrichment (6-mer frequency, TF over GST control) with ELF3; 1.11 fold enrichment (6-mer frequency, TF over GST control) with CRX; 1.35 fold enrichment (6-mer frequency, TF over GST control) with ETV1; 1.39 fold enrichment (6-mer frequency, TF over GST control) with ERF; 1.29 fold enrichment (6-mer frequency, TF over GST control) with ETV3L. Also, the binding signal was 1.28 fold enrichment (6-mer frequency, TF over GST control) with ETS2; 1.48 fold enrichment (6-mer frequency, TF over GST control) with SPDEF; 1.22 fold enrichment (6-mer frequency, TF over GST control) with ETV7; 1.95 fold enrichment (6-mer frequency, TF over GST control) with ELF5; 1.36 fold enrichment (6-mer frequency, TF over GST control) in the assay with ETV3; 1.19 fold enrichment (6-mer frequency, TF over GST control) with ETV6.
